# Reference: PubChem BioAssay (Tox21)
# A number with no mark means an inactive call. Results filed as inconclusive are left out. Entries that show only a call come without a potency. Active and inactive are the calls of the source. Unless noted, calls come from the whole dose curve.
# Tests used:
# [1] = Nuclear factor erythroid 2-related factor 2/antioxidant responsive element (Nrf2/ARE) small molecule agonists: qHTS cell viability counter screen in human keratinocytes (AID 1919968; active = well fitted curve in the direction sought with a large enough effect in the repeat runs; an effect the other way counts as inactive or inconclusive; note: nearly all actives have a fitted effect of over 55% in size; note: potency is the fitted concentration of half-maximal effect)
# Summary of the method: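 HaCaT ARE reporter line, 1,500 cells/well; 5 h settle, 37 C/5% CO2; cpd in DMSO pinned; 23 h exposure; CellTiter-Fluor, 1 h; fluorescence.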
# [2] = Nuclear factor erythroid 2-related factor 2/antioxidant responsive element (Nrf2/ARE) small molecule agonists: luciferase reporter gene qHTS assay in human keratinocytes (AID 1919969); note: nearly all actives have a fitted effect of over 35% in size; note: potency is the fitted concentration of half-maximal effect
# [3] = biological target: KiSS-1 receptor (Homo sapiens) (UniProt Q969F8); assay: Human kisspeptin (KISS1R) small molecule agonists, calcium flux assay in KISS1R-HEK293 cells (AID 1920064; active = well fitted curve in the direction sought with a large enough effect in the repeat runs; an effect the other way counts as inactive or inconclusive)
# Summary of the method: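 Stable human KISS1R HEK293 line; 18 h plating, 37 C/5% CO2; calcium dye 1 h 37 C; compound pin transfer; kinetic fluorescence Ex/Em 480/540, 3 min.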
# [4] = G protein-coupled receptor (GPCR) small molecule agonists, calcium flux assay: HEK293 wild type cell line counter screen (AID 1920065)
# Summary of the method: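 Kinetic fluorescence at Ex/Em 480/540, recorded every second over 3 min, served as the read-out after compound addition. Each compound was tested at 15 concentrations in triplicate on cells pre-loaded with calcium dye for 1 h.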
# [5] = p53 small molecule agonists, cell-based qHTS assay with rat liver microsomes (AID 1963578); note: potency is the fitted concentration of half-maximal effect
# Summary of the method: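 Metabolic activation is supplied by rat liver microsomes with NADPH (each 0.5 mg/mL final). p53RE-bla cells incubate with compound 16 h at 37 C; reporter activity is measured by LiveBLAzer fluorescence.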
# [6] = p53 small molecule agonists, cell-based qHTS assay with human liver microsomes: qHTS cell viability counter screen (AID 1963579); note: nearly all actives have a fitted effect of over 45% in size; note: potency is the fitted concentration of half-maximal effect
# Summary of the method: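 After the 460/530 nm beta-lactamase read, CellTiter-Glo was added to the same wells and luminescence measured after 30 min at room temperature, giving viability of p53RE-bla cells treated 16 h with compounds plus microsomes and NADPH.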
# [7] = biological target: 5-hydroxytryptamine receptor 2A (Homo sapiens) (UniProt P28223); assay: 5-hydroxytryptamine receptor 2A (HTR2A) small molecule antagonists, cell-based qHTS assay (AID 1963586); note: nearly all actives have a fitted effect of over 45% in size; note: potency is the fitted concentration of half-maximal effect
# Summary of the method: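 Antagonist-mode intracellular calcium assay: DOI (4 nM) added after 5 min compound pre-incubation at room temperature to dye-loaded HTR2A-CHO cells. Fluorescence followed for 3 min, sampled every second.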
# [8] = biological target: 5-hydroxytryptamine receptor 2A (Homo sapiens) (UniProt P28223); assay: 5-hydroxytryptamine receptor 2A (HTR2A) small molecule agonists, cell-based qHTS assay (AID 1963587); note: nearly all actives have a fitted effect of over 30% in size; note: potency is the fitted concentration of half-maximal effect
# Summary of the method: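 CHO cells stably expressing human HTR2A, plated 18 h, loaded with calcium dye 1 h at 37 C. Agonist mode: compounds added and intracellular calcium fluorescence recorded kinetically for 2 min at 1 sec intervals.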
# [9] = biological target: D(2) dopamine receptor (Homo sapiens) (UniProt P14416); assay: Dopamine D2 receptor (DRD2) small molecule antagonists, cell-based qHTS assay (AID 1963595; active = well fitted inhibition curve with a large enough effect in the signal ratio in the repeat runs, with a control signal flat; the % refers to the signal ratio; note: potency is the fitted concentration of half-maximal effect)
# Summary of the method: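 HTRF cAMP read-out at 665 and 620 nm emission (340 nm excitation). Antagonist mode: compounds were tested against 12 nM quinpirole in DRD2-HEK293 cells, with 200 nM NKH477 raising cAMP and 0.1 mM Ro20-1724 blocking its breakdown.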
# [10] = p53 small molecule agonists, cell-based qHTS assay with rat liver microsomes: qHTS cell viability counter screen (AID 1963580); note: nearly all actives have a fitted effect of over 45% in size; note: potency is the fitted concentration of half-maximal effect
# Summary of the method: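 Viability is assessed in parallel with the p53 reporter read: HCT-116 p53RE-bla cells receive compounds plus rat microsomes and NADPH (0.5 mg/mL final apiece), incubate 16 h at 37 C, and then CellTiter-Glo luminescence is recorded.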
# [11] = p53 small molecule agonists, cell-based qHTS assay: qHTS cell viability counter screen (AID 1963581); note: nearly all actives have a fitted effect of over 45% in size
# Summary of the method: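 HCT-116 p53RE-bla cells, 4,000/well, plated 5 h before compound pin transfer; 16 h at 37 C; bla substrate 2 h RT; then CellTiter-Glo, 30 min RT, luminescence.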
# [12] = biological target: Muscarinic acetylcholine receptor M1 (Homo sapiens) (UniProt P11229); assay: Cholinergic receptor muscarinic 1 (CHRM1) small molecule antagonists, cell-based qHTS assay (AID 1963588); note: nearly all actives have a fitted effect of over 40% in size
# Summary of the method: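 CHRM1-CHO calcium-flux assay, antagonist mode. Cells were seeded 18 h, dye-loaded 1 h at 37 C and given compound for 5 min at RT, then acetylcholine was added at 50nM. FDSS fluorescence was read 3 min; 15 concentrations, three runs.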
# [13] = biological target: Muscarinic acetylcholine receptor M1 (Homo sapiens) (UniProt P11229); assay: Cholinergic receptor muscarinic 1 (CHRM1) small molecule agonists, cell-based qHTS assay (AID 1963589); note: nearly all actives have a fitted effect of over 35% in size
# Summary of the method: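 Human M1 in stable CHO line; 18 h plating, 1 h dye load 37 C; cpd added (agonist mode); Ca2+ fluorescence kinetic read, 1 s intervals; 15 conc, 3 runs.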
# [14] = cAMP Responsive Elements (CRE) small molecule agonists, cell-based qHTS assay (AID 1963590)
# Summary of the method: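 HEK 293T CRE-bla, 2,000 cells/well, 18 h preincubation 37 C/5% CO2; cpds (DMSO) pinned, 3 h; LiveBLAzer B/G FRET substrate, 2 h RT.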
# [15] = biological target: Beta-2 adrenergic receptor (Homo sapiens) (UniProt P07550); assay: Adrenergic beta2 receptor (ADRB2) small molecule antagonists, cell-based qHTS assay (AID 1963592); note: series mostly up to about 92 µM; nearly all actives have a fitted effect of over 50% in size
# Summary of the method: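 Cells (CHO, stable ADRB2 overexpression) incubated 18-20hr at 37C; compounds added from DMSO; agonist mix (1nM isoproterenol, 100uM IBMX, 25uM Ro-20-1724) added; 0.5hr RT; d2-cAMP and anti-cAMP-cryptate added; 1hr RT; 665/615 nm read.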
# [16] = biological target: D(2) dopamine receptor (Homo sapiens) (UniProt P14416); assay: Dopamine D2 receptor (DRD2) small molecule agonists, cell-based qHTS assay (AID 1963594); note: nearly all actives have a fitted effect of over 35% in size
# Summary of the method: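 HEK293 cells stably expressing human DRD2, pre-treated with PDE inhibitor Ro20-1724 (0.1 mM final) and compound 10 min at room temperature, then stimulated with NKH477 (200nM […]) for 30 min. cAMP read by HTRF (665/620 nm).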
# [17] = p53 small molecule agonists, cell-based qHTS assay with human liver microsomes (AID 1963577);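 note: p53 response element beta-lactamase reporter cells with liver microsomes plus NADPH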
# Summary of the method: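 Steps: plate p53RE-bla cells, incubate 5 h at 37 C; add compound in DMSO; add microsomes (0.5 mg/mL final) and NADPH (0.5 mg/mL final); incubate 16 h at 37 C; add LiveBLAzer, 2 h RT; read fluorescence.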
# [18] = biological target: Beta-2 adrenergic receptor (Homo sapiens) (UniProt P07550); assay: Adrenergic beta2 receptor (ADRB2) small molecule agonists, cell-based qHTS assay (AID 1963593);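 note: CHO cells stably overexpressing human ADRB2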
# Summary of the method: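 CHO cells stably over-expressing ADRB2 were plated overnight at 37C, then dosed with compounds plus a stimulation mix containing 100uM IBMX and 25uM Ro-20-1724 for 0.5hr at room temperature. cAMP was measured by HTRF competition, 1hr.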
# [19] = p53 small molecule agonists, cell-based qHTS assay (AID 1963582; active = well fitted activation curve with a large enough effect in the signal ratio in the repeat runs, not every such curve was filed as active; the % refers to the signal ratio; note: potency is the fitted concentration of half-maximal effect)
# Summary of the method: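 Reporter line: p53RE-bla. Pre-incubation 5 h, 37 C, 5% CO2; compound (DMSO, pin tool) 16 h, 37 C; B/G FRET substrate 2 h RT; fluorescence intensity read.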
# [20] = cAMP Responsive Elements (CRE) small molecule antagonists, cell-based qHTS assay (AID 1963591; active = well fitted inhibition curve with a large enough effect in the signal ratio in the repeat runs, not every such curve was filed as active; the % refers to the signal ratio)
# Summary of the method: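 Beta-lactamase reporter read by FRET substrate (LiveBLAzer B/G) after 2 h at room temperature. CRE-bla HEK293T cells had received compound plus 0.25 uM (final) NKH477 for 3 h at 37 °C.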
# Beta-2 adrenergic receptor (Homo sapiens), sequence (P07550 whole entry, looked up): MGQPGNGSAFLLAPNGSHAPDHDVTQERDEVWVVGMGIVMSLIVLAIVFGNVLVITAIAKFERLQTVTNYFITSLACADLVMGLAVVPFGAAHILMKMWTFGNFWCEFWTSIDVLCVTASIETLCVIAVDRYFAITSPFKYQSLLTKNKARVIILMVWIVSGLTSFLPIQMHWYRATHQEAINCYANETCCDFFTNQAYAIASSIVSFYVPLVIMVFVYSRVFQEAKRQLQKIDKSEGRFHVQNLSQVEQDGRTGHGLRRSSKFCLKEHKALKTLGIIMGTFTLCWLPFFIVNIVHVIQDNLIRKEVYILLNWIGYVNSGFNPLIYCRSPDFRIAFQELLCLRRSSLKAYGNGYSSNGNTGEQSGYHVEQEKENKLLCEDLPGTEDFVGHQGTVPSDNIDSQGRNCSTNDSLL
# 5-hydroxytryptamine receptor 2A (Homo sapiens), sequence (P28223 whole entry, looked up): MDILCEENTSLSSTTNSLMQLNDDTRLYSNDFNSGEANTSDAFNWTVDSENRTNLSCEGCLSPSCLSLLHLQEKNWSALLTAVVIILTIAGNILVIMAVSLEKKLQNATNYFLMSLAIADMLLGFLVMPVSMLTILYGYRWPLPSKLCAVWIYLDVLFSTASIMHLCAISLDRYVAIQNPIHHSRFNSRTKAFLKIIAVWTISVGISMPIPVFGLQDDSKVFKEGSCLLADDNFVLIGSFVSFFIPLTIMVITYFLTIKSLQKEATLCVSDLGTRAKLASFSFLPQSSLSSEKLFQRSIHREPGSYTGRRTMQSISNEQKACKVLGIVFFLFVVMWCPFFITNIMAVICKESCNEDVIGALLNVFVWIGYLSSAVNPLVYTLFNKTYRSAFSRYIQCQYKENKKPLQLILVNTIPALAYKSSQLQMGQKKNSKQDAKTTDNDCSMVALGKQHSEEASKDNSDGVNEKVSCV
# Muscarinic acetylcholine receptor M1 (Homo sapiens), sequence (P11229 whole entry, looked up): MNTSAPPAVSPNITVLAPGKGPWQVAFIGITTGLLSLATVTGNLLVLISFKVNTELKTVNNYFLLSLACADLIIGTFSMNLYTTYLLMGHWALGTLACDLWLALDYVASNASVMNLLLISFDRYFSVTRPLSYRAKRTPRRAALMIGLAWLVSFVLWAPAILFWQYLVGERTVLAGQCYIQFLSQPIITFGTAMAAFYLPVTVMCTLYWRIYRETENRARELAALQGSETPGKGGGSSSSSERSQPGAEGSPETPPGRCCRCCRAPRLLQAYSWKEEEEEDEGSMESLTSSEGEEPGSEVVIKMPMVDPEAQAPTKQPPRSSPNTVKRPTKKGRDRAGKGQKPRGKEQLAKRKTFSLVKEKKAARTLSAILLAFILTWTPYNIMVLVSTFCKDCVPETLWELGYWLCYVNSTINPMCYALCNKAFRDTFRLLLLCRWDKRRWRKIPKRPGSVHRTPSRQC
# D(2) dopamine receptor (Homo sapiens), sequence (P14416 whole entry, looked up): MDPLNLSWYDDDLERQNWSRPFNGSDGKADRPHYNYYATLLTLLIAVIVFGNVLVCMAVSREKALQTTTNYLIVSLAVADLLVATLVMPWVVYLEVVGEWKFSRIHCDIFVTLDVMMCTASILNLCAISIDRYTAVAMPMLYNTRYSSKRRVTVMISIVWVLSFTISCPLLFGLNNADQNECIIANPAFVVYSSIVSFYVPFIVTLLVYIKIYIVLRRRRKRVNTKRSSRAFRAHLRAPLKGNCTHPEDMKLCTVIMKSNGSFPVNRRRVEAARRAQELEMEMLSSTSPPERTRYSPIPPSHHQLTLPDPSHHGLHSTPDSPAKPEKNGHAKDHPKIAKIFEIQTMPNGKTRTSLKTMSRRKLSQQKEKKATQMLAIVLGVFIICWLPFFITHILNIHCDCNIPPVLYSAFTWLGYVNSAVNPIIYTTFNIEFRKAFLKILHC
# KiSS-1 receptor (Homo sapiens), sequence (Q969F8 whole entry, looked up): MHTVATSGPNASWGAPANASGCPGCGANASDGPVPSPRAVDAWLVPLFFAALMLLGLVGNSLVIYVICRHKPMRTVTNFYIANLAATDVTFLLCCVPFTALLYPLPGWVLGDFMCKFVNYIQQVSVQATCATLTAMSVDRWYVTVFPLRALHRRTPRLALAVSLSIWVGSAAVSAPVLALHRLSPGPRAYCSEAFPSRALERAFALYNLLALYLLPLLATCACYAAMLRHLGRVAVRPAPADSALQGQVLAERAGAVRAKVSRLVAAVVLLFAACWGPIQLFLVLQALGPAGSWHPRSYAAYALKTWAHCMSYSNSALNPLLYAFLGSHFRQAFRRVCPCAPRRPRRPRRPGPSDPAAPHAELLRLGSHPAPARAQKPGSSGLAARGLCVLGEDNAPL
Structure (SMILES),Potency [1],Potency [2],Potency [3],Potency [4],Potency [5],Potency [6],Potency [7],Potency [8],Potency [9],Potency [10],Potency [11],Potency [12],Potency [13],Potency [14],Potency [15],Potency [16],Potency [17],Potency [18],Potency [19],Potency [20]
O=C1C=CC(=O)N1c1ccc(Cc2ccc(N3C(=O)C=CC3=O)cc2)cc1,27.3 µM (active),9.69 µM (active),inactive,inactive,inactive,16.2 µM (active),37.5 µM (active),43.6 µM (active),4.33 µM (active),,,,,,,,,,,
COC(=O)CC(C)=O,inactive,inactive,inactive,inactive,,inactive,inactive,inactive,inactive,inactive,inactive,inactive,inactive,inactive,inactive,inactive,,,,
CCCc1c(OCCCOc2ccc(OCC(=O)O)cc2)ccc(C(C)=O)c1O,inactive,inactive,inactive,inactive,inactive,,inactive,54.9 µM (active),inactive,40.8 µM (active),,,inactive,,inactive,inactive,inactive,,,
Cc1ccc2c(c1)CCCN2,inactive,inactive,inactive,inactive,,inactive,inactive,inactive,,inactive,inactive,,inactive,,inactive,inactive,,inactive,,
CCCCCC/C=C\CCCCCCCC(=O)O,inactive,inactive,inactive,inactive,inactive,inactive,inactive,inactive,inactive,inactive,inactive,,inactive,,,inactive,,inactive,inactive,inactive
O=C1CCCc2c1cc1ccc3cccc4ccc2c1c34,inactive,34.8 µM (active),inactive,inactive,inactive,inactive,inactive,inactive,inactive,inactive,,inactive,inactive,,,inactive,,,,inactive
CCc1c2c(nc3ccc(OC(=O)N4CCC(N5CCCCC5)CC4)cc13)-c1cc3c(c(=O)n1C2)COC(=O)[C@]3(O)CC,inactive,inactive,inactive,inactive,17.8 nM (active),inactive,,,inactive,1.26 µM (active),,,,inactive,inactive,inactive,,,5 µM (active),
CC(=O)S[C@@H]1CC2=CC(=O)CC[C@]2(C)[C@H]2CC[C@@]3(C)[C@@H](CC[C@@]34CCC(=O)O4)[C@H]12,inactive,24.3 µM (active),inactive,inactive,inactive,inactive,,,,,inactive,,,,inactive,inactive,,,,
COc1cc(OC)c2ccc(=O)oc2c1,inactive,inactive,inactive,inactive,,inactive,inactive,inactive,inactive,inactive,inactive,inactive,inactive,,inactive,inactive,,,,inactive
CC/C=C\CCCCCCCCCCOC(C)=O,inactive,inactive,inactive,inactive,,inactive,inactive,,inactive,inactive,inactive,inactive,inactive,inactive,inactive,inactive,,inactive,,
CN1C[C@H]2c3ccccc3Oc3ccc(Cl)cc3[C@@H]2C1,inactive,inactive,inactive,inactive,inactive,inactive,inactive,23.9 µM (active),,inactive,inactive,,inactive,inactive,,inactive,,,,inactive
CCNC(=O)NCc1cccc(Cl)c1,inactive,inactive,inactive,inactive,,inactive,inactive,inactive,inactive,inactive,inactive,inactive,inactive,inactive,inactive,inactive,,inactive,,inactive
Cc1oc(-c2ccccc2)nc1CCOc1cccc2c1ccn2CCC(=O)O,inactive,inactive,inactive,inactive,inactive,inactive,inactive,,inactive,inactive,inactive,inactive,inactive,,inactive,inactive,,,,
CN(C)C(=O)NC1(c2ccccc2)CCN(CC[C@@]2(c3ccc(F)c(F)c3)CN(C(=O)c3ccccc3)CCO2)CC1,inactive,inactive,inactive,inactive,inactive,inactive,,inactive,,,inactive,,inactive,,inactive,inactive,,inactive,inactive,
